AC50 and outcome data for four compounds are collected here from PubChem BioAssay (EPA / NIEHS).

In test [1] the target is Bile acid receptor (Homo sapiens) (UniProt Q96RI1). The experiment in a line: ATG_IR1_CIS: Attagene CIS-FACTORIAL HepG2 Assay for human Nuclear Receptor Subfamily 1 Group H Member 4 (NR1H4), IR1 submotif (AID 2282946). Particulars: IR1 reporter transcription, actives raise or lower the signal. The procedure, abridged: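 Transient MRTU transfection, HepG2; 24 h dosing; RNA → RT-PCR → 6-FAM primer extension → HpaI digest → capillary electrophoresis fluorescence. Gain/loss of signal fitted relative to DMSO.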
Bile acid receptor (Homo sapiens), sequence (Q96RI1 whole entry, looked up): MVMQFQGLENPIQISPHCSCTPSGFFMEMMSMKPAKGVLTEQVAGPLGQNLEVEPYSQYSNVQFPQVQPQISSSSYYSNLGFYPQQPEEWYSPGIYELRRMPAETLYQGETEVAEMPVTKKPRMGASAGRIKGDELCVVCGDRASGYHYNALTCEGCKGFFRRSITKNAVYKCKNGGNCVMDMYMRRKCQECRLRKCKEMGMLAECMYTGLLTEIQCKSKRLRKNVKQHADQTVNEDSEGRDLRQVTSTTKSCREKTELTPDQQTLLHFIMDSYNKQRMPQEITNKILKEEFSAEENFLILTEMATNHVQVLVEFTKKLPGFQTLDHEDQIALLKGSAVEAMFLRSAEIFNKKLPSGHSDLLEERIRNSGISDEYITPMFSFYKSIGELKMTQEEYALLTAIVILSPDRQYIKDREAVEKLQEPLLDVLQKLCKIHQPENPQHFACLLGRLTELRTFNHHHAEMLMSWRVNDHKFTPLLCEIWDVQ

A short description of test [2]: ATG_GRE_CIS: Attagene CIS-FACTORIAL HepG2 Assay for human Glucocorticoid Response Elements (GRE) (AID 2282947). Conditions: HepG2 GRE cis-reporter, Attagene multiplex mRNA; actives raise or lower the signal. The procedure, abridged:
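HepG2 cells transiently transfected with multiple cis-promoter reporter units measure endogenous TF activity; 24 h compound exposure. Reporter mRNA quantified by RT-PCR, FAM labelling, HpaI digestion and capillary electrophoresis; bidirectional fit vs DMSO baseline.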

The nature of test [3]: ATG_ISRE_CIS: Attagene CIS-FACTORIAL HepG2 Assay for human Interferon Regulatory Factor 1 (IRF1) binding to an Interferon-Stimulated Response Element (ISRE) (AID 2282948). Conditions: HepG2 ISRE cis-reporter (Attagene), mRNA transcription readout; actives raise or lower the signal. The gist of the method:
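Quantitation relies on labelled RT-PCR fragments separated by capillary electrophoresis. Human HepG2 cells bearing cis-promoter reporter constructs were treated 24 h; DMSO served as baseline for bidirectional fitting.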

The nature of test [4]: ATG_M_32_CIS: Attagene CIS-FACTORIAL HepG2 Assay for M32 Transcription Factor (Internal Marker) (AID 2282949).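 Note: background control marker of the multiplexed CIS panel rather than a real target.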 Particulars: HepG2 Attagene cis-factorial M32 reporter, mRNA; actives raise or lower the signal. The gist of the method: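 Following 24 h chemical exposure of HepG2 cells transiently expressing cis-promoter reporter constructs, reporter transcript levels were determined by RT-PCR with fluorescent labelling and capillary electrophoresis, then fitted bidirectionally against DMSO.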

A short description of test [5]: ATG_M_06_CIS: Attagene CIS-FACTORIAL HepG2 Assay for M06 Transcription Factor (Internal Marker) (AID 2282950). Particulars: HepG2 Attagene CIS-FACTORIAL M06 internal marker reporter; actives raise or lower the signal. The gist of the method: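 Terse: HepG2, transient MRTU transfection (FuGene 6), 24 h dosing; total RNA, oligo(dT) RT, PCR, FAM label, HpaI cut, capillary electrophoresis; bidirectional fit vs DMSO baseline; background-control endpoint.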

Test [6] deals with Hypoxia-inducible factor 1-alpha (Homo sapiens) (UniProt Q16665). The experiment in a line: ATG_HIF1a_CIS: Attagene CIS-FACTORIAL HepG2 Assay for human Hypoxia Inducible Factor 1 (HIF1A) (AID 2282951). Particulars: HepG2 Attagene cis-factorial HIF1a reporter transcription; actives raise or lower the signal. The gist of the method: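 HepG2, transient cis-reporter library, 24 h dosing. RNA → RT (oligo dT) → PCR → 6-FAM primer extension → HpaI → CE. Bidirectional curve fit vs DMSO.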
Hypoxia-inducible factor 1-alpha (Homo sapiens), sequence (Q16665 whole entry, looked up): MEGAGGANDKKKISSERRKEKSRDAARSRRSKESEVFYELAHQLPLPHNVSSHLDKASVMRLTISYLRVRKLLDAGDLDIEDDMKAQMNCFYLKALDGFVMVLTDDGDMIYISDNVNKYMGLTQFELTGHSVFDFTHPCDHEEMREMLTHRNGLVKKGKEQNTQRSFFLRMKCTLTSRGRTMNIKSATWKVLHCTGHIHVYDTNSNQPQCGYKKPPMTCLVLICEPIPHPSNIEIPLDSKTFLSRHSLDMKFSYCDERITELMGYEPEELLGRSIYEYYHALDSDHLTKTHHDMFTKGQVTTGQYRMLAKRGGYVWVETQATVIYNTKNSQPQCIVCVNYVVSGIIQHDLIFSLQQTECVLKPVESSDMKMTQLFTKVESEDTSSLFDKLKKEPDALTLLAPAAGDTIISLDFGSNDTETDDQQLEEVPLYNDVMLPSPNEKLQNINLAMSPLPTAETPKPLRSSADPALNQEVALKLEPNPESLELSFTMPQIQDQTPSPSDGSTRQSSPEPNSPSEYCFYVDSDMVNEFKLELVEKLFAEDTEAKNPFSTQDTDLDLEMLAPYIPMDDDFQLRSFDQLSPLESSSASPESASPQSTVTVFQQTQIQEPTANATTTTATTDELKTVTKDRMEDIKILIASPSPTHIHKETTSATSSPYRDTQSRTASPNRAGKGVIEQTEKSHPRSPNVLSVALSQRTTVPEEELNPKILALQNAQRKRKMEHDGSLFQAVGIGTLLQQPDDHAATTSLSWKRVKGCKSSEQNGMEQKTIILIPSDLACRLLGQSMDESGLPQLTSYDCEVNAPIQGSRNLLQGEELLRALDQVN

In test [7] the target is Hepatocyte nuclear factor 6 (Homo sapiens) (UniProt Q9UBC0). The experiment in a line: ATG_HNF6_CIS: Attagene CIS-FACTORIAL HepG2 Assay for human Hepatocyte Nuclear Factor 6 (HNF6) (AID 2282952). Particulars: HepG2 Attagene cis-factorial HNF6 reporter transcription; actives raise or lower the signal. The procedure, abridged:
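Multiplexed mRNA reporter assay in transfected HepG2; 24 h dosing; RT-PCR plus capillary electrophoresis fluorescence; DMSO-referenced bidirectional curve fitting.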

The nature of test [8]: ATG_MRE_CIS: Attagene CIS-FACTORIAL HepG2 Assay for human Metal Responsive Element (MRE) (AID 2282954). Conditions: HepG2 MRE cis-reporter transcription, Attagene multiplex; actives raise or lower the signal. The gist of the method:
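HepG2 cells transiently transfected with multiple cis-element reporter units measure endogenous MTF1-driven transcription. After 24 h compound exposure, reporter mRNA is quantified by RT-PCR with 6-FAM labelling, HpaI digestion and capillary electrophoresis; bidirectional fits versus DMSO.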

Test [9] has as its target Paired box protein Pax-6 (Homo sapiens) (UniProt P26367). Briefly: ATG_Pax6_CIS: Attagene CIS-FACTORIAL HepG2 Assay for human Paired Box 6 (PAX6) (AID 2282956). Conditions: HepG2 CIS-FACTORIAL PAX6 reporter transcription, RNA readout; actives raise or lower the signal. The gist of the method:
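After twenty-four hours of chemical exposure, transfected HepG2 cells are harvested for RNA. Cis-promoter reporter transcripts are amplified, fluorescently labelled and sized by capillary electrophoresis, with gain and loss of signal scored against DMSO.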

Test [10] in a line: ATG_PXRE_CIS: Attagene CIS-FACTORIAL HepG2 Assay for human Pregnane X Receptor Element (PXRE) (AID 2282957). Conditions: HepG2 Attagene CIS-FACTORIAL PXRE reporter, mRNA; actives raise or lower the signal. The procedure, abridged: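 Cells: HepG2, transiently transfected reporter units under cis promoter control. Exposure: 24 h. Detection: reporter mRNA via RT-PCR/CE fluorescence; bidirectional fitting, DMSO-referenced.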

Test [11] is described as follows: ATG_PPRE_CIS: Attagene CIS-FACTORIAL HepG2 Assay for human Peroxisome Proliferator-activated Response Element (PPRE) (AID 2282958). Conditions: HepG2 PPRE cis-element reporter, Attagene transcription factor profiling; actives raise or lower the signal. The procedure, abridged: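 Transcript-level reporter induction in transfected HepG2 cells after 24 h chemical exposure, quantified by fluorescence from RT-PCR products separated by capillary electrophoresis.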

Test [12] can be described thus: ATG_Sox_CIS: Attagene CIS-FACTORIAL HepG2 Assay for human SRY-box transcription factor (SOX) (AID 2282960). Conditions: HepG2 Attagene cis-factorial SOX reporter, mRNA; actives raise or lower the signal. The gist of the method:
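Cells were transfected with reporter constructs under cis-regulatory promoters, then exposed to chemicals for 24 h. Reporter transcripts were quantified by fluorescence after RT-PCR and capillary electrophoresis; activity was fitted in both directions against DMSO.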

Test [13] addresses Transcription factor Sp1 (Homo sapiens) (UniProt P08047). Briefly: ATG_Sp1_CIS: Attagene CIS-FACTORIAL HepG2 Assay for human Specificity Protein 1 (Sp1) (AID 2282961). Conditions: HepG2 Sp1 cis-reporter transcription, actives raise or lower the signal. The procedure, abridged:
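Measures mRNA induction of an Sp1-linked reporter in HepG2 cells 24 h post-dosing. Multiplexed reporters read by RT-PCR and capillary electrophoresis; DMSO serves as negative control and baseline.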

Test [14] in a line: ATG_SREBP_CIS: Attagene CIS-FACTORIAL HepG2 Assay for human Sterol Regulatory Element Binding (SREBP) (AID 2282962). Conditions: HepG2 Attagene cis-factorial SREBP reporter, mRNA; actives raise or lower the signal. The procedure, abridged:
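Twenty-four hours after chemical dosing of transfected HepG2 cultures, reporter RNA was converted to cDNA, amplified, end-labelled with 6-FAM and resolved by capillary electrophoresis. Responses were fitted relative to DMSO.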

Test [15] deals with Signal transducer and activator of transcription 3 (Homo sapiens) (UniProt P40763). The experiment in a line: ATG_STAT3_CIS: Attagene CIS-FACTORIAL HepG2 Assay for human Signal Transducer and Activator of Transcription 3 (STAT3) (AID 2282963). Conditions: HepG2, Attagene cis-factorial STAT3 reporter transcription; actives raise or lower the signal. The gist of the method: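 HepG2 cells transiently transfected with cis-element-driven multiple reporter transcription units; after 24 h chemical exposure, reporter mRNA measured by RT-PCR, 6-FAM primer-extension labelling, HpaI digestion and capillary electrophoresis. Bidirectional fitting versus DMSO baseline.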
Signal transducer and activator of transcription 3 (Homo sapiens), sequence (P40763 whole entry, looked up): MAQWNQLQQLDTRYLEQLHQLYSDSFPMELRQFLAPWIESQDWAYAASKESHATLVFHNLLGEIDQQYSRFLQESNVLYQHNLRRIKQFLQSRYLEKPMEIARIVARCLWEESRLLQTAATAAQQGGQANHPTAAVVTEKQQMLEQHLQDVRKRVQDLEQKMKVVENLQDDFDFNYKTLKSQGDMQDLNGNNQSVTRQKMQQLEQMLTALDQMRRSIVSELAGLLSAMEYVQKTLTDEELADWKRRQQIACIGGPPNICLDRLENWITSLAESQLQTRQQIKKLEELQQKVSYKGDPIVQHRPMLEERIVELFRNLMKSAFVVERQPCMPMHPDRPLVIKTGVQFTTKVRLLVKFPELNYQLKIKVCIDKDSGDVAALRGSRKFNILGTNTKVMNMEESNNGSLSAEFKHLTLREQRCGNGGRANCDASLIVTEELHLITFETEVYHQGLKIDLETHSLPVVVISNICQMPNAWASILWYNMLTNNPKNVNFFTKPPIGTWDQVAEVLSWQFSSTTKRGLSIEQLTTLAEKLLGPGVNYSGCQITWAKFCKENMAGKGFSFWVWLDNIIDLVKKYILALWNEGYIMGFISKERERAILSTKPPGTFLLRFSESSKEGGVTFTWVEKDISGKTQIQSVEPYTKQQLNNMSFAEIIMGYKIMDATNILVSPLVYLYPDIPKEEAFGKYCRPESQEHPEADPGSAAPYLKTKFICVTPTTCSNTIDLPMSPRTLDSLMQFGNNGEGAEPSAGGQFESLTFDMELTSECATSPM

The nature of test [16]: ATG_TA_CIS: Attagene CIS-FACTORIAL HepG2 Assay for human TA Basal Promoter (AID 2282964). Particulars: HepG2 Attagene CIS-factorial TA basal promoter reporter; actives raise or lower the signal. The procedure, abridged:
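Transfected HepG2, 24 h compound exposure; RNA → RT-PCR → FAM primer extension → HpaI cut → CE fluorescence. Gain/loss-of-signal fitted against DMSO negative control. Background-control readout.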

The nature of test [17]: ATG_TCF_b_cat_CIS: Attagene CIS-FACTORIAL HepG2 Assay for human T-Cell-Factor with beta-catenin (TCF/b-cat) (AID 2282965). Conditions: HepG2 TCF/beta-catenin cis-reporter transcription, actives raise or lower the signal. The procedure, abridged:
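HepG2 cells transiently transfected with multiple cis-promoter-regulated reporter transcription units, so endogenous transcription factor activity is measured. Reporter mRNA read 24 hours after dosing by RT-PCR, fluorescent labelling and capillary electrophoresis; bidirectional fitting against DMSO.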

Test [18] can be described thus: ATG_PBREM_CIS: Attagene CIS-FACTORIAL HepG2 Assay for human Phenobarbital-responsive Enhancer Module (PBREM) (AID 2282955). Particulars: HepG2 PBREM cis-reporter, Attagene multiplexed transcription; actives raise or lower the signal. The procedure, abridged:
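HepG2, transient MRTU transfection, 24 h dosing; RNA → oligo(dT) RT → PCR → 6-FAM extension → HpaI → CE. Bidirectional fit vs DMSO.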

The nature of test [19]: ATG_RORE_CIS: Attagene CIS-FACTORIAL HepG2 Assay for human RAR-related Orphan Receptor Element (RORE) (AID 2282959). Conditions: HepG2 Attagene cis-factorial RORE reporter, mRNA; actives raise or lower the signal. The gist of the method: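 Multiplexed reporter assay measuring mRNA induction from a cis promoter element in transiently transfected HepG2 cells after 24 h treatment. Detection via RT-PCR and capillary electrophoresis fluorescence; DMSO serves as baseline.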

Test [20] addresses Heat shock factor protein 1 (Homo sapiens) (UniProt Q00613). Briefly: ATG_HSE_CIS: Attagene CIS-FACTORIAL HepG2 Assay for human Heat Shock Transcription Factor 1 (HSE) (AID 2282953). Conditions: HepG2 HSE cis-reporter, Attagene RNA transcription; actives raise or lower the signal. The procedure, abridged:
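Read-out: fluorescence of reporter-specific RT-PCR fragments separated by capillary electrophoresis. HepG2 carrying transfected cis-element reporter units; 24 h dosing; activity fitted in both directions relative to DMSO baseline.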

Molecules are shown by their SMILES. Activity calls are given as the source filed them. Rule for the calls: active = hit-call score of the fitted dose curve at least 0.9, where 1 is the maximum; inactive = score below 0.9.

Transcription factor Sp1 (Homo sapiens), sequence (P08047 whole entry, looked up): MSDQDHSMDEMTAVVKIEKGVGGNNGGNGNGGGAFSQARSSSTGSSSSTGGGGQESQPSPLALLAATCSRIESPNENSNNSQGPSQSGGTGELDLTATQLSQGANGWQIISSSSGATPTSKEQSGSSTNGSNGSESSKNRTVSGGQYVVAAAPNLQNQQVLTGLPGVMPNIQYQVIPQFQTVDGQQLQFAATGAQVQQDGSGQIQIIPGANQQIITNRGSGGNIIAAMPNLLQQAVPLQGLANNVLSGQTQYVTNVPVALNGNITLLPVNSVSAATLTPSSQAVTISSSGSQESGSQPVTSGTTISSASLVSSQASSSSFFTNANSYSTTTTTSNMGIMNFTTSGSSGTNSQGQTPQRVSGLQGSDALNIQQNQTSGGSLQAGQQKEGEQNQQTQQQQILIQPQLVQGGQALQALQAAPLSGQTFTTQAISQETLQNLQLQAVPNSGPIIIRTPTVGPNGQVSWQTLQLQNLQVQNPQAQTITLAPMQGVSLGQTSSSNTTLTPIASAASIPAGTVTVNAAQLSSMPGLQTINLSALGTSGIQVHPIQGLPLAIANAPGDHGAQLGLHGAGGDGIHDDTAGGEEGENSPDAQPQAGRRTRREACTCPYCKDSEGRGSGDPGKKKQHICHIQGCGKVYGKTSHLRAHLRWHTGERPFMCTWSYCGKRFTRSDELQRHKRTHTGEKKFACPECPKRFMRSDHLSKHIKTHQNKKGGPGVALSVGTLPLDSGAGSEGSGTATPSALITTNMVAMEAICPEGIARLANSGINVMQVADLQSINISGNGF
Paired box protein Pax-6 (Homo sapiens), sequence (P26367 whole entry, looked up): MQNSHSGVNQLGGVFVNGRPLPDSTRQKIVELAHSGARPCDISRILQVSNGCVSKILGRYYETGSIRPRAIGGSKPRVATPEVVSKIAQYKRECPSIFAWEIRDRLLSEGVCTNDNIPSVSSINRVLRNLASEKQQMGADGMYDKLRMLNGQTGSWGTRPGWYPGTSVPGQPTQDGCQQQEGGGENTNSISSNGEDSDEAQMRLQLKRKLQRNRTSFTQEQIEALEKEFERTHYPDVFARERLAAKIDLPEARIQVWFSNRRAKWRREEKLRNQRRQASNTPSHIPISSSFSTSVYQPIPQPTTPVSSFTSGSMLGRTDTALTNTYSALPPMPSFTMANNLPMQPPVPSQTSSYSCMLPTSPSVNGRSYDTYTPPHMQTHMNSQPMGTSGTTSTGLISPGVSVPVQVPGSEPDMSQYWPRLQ
Hepatocyte nuclear factor 6 (Homo sapiens), sequence (Q9UBC0 whole entry, looked up): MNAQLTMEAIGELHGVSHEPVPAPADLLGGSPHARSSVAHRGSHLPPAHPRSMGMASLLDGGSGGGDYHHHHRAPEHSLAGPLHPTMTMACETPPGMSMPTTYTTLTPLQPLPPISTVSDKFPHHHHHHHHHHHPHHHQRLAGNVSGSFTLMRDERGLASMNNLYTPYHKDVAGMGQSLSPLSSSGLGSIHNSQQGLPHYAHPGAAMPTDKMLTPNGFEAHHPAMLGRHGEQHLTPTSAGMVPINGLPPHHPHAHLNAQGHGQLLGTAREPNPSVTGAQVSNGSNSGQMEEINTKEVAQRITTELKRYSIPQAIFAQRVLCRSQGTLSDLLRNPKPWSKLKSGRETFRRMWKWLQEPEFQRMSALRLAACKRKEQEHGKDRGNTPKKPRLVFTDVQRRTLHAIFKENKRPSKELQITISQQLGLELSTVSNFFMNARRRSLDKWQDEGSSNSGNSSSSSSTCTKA
Heat shock factor protein 1 (Homo sapiens), sequence (Q00613 whole entry, looked up, the tested form may be a part): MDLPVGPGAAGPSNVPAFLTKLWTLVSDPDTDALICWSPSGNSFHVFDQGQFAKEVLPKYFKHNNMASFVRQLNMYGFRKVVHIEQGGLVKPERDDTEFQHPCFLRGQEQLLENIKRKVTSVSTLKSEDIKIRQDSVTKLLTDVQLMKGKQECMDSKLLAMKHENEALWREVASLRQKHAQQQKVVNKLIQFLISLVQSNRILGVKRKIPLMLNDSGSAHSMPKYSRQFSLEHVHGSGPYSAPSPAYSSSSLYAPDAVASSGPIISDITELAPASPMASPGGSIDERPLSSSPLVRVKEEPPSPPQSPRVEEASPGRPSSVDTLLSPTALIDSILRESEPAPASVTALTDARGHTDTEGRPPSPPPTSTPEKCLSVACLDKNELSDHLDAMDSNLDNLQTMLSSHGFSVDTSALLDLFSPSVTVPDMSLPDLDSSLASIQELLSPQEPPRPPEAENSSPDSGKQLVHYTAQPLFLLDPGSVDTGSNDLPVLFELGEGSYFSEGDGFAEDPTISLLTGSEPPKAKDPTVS

`CC(C)c1cccc(C(C)C)c1N1C(=O)c2ccc(O)cc2C1=O`: the AC50 in test [1] was 69.5 µM (active); in [3], 84.7 µM (active); in test [7], 124 µM (active); in test [8], 76.9 µM (active); in test [9] it was 76.9 µM (active); in test [11] it was 26.9 µM (active). The AC50 was 122 µM (active) in [12], 74.2 µM (active) in test [13], 100 µM (active) in [14] and 100 µM (active) in test [17]. For the same compound, the compound was classed as inactive in [2], in test [4], in test [5], in test [6], in test [10] and in test [15]. The outcome in test [16] was inactive.
Take `CC1(C)C(=O)N(Br)C(=O)N1Br`: the compound was called inactive in test [1], in test [2], in test [3], in [4], in [5] and in [6]. Besides, the outcome in [7], in test [8], in test [18], in test [9], in [10] and in test [11] was inactive. In addition, the result in test [19], in test [13], in [14], in [15], in [16] and in test [17] was inactive.
With `CC[C@H](C)C(=O)O[C@H]1C[C@@H](C)C=C2C=C[C@H](C)[C@H](CC[C@@H]3C[C@@H](O)CC(=O)O3)[C@H]21`, the outcome in [1], in test [2], in test [3], in test [4], in test [5] and in test [6] was inactive. The call in test [7], in test [20], in [18], in test [9], in test [11] and in test [19] was inactive. For the same compound, the compound was called inactive in [13], in test [15], in test [16] and in test [17]. Further, the AC50 is 10.5 µM (active) in [8], 1.8 µM (active) in [10] and 1.36 µM (active) in test [14].
For the compound `CCc1cc(SCc2sc(-c3ccc(C(F)(F)F)cc3)nc2CN2CCN(c3ccc(OC)cc3)CC2)ccc1OCC(=O)O`, the AC50 was 3.93 µM (active) in [1]; 14 µM (active) in test [3]; 15.3 µM (active) in [6]; 8.53 µM (active) in test [8]; 17 µM (active) in test [18]; 17.5 µM (active) in test [9]. In addition, the AC50 is 0.0329 µM (active) in test [11]; 11 µM (active) in test [19]; 0.225 µM (active) in test [14]; 14.8 µM (active) in test [16]; 7.72 µM (active) in [17]. Besides, the compound was classed as inactive in test [2], in test [4], in test [5], in test [7], in test [10] and in [12]. Also, the call in test [13] and in [15] was inactive.

By AC50 is commonly meant the concentration at which the activity in the assay is half-maximal.
